Measured values as given in PubChem BioAssay AID1347146 (National Center for Advancing Translational Sciences (NCATS), 2019).
Records with an inconclusive call do not appear. Where a call stands in place of a potency, no number is given. Activity calls are given as the source filed them. The call rests on the fitted dose curve; in most records, active means well fitted inhibition curve with a large enough effect; inconclusive means small, poorly fitted or top-dose-only effect; inactive means no such curve, though single readings can be large or run the other way.

target: Nicotinamide N-methyltransferase (Homo sapiens) (UniProt P40261); assay: qHTS Assay for Inhibitors of N-terminal methyltransferase 1 (NTMT1): NNMT MTaseGlo counterscreen assay; conditions: NNMT enzyme, MTase-Glo luminescence counterscreen; series mostly up to 57.1 µM
Sequence (P40261 whole entry, looked up): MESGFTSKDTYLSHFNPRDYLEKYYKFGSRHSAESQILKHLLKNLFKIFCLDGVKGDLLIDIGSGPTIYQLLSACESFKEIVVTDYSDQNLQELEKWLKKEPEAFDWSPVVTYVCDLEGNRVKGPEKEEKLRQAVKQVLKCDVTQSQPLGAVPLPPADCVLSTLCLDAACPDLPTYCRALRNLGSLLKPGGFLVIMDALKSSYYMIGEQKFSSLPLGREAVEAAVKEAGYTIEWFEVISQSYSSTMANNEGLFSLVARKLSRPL
Excerpt: Assay Submitter (PI): Rong Huang Ph.D, Purdue University, West Lafayette, IN 47907
The N-terminal methytransferase 1 is the first methyltransferase that methylates protein alpha-N-amines and plays an important role in regulating cell mitosis, chromatin interactions and DNA repair. It is observed to be over-expressed in various cancer patient tissues like malignant melanoma and colorectal cancer tissues. Knockdown of NTMT1 in cancer cells causes cell mitotic defects and enhances sensitivity to DNA damaging chemotherapeutics. […] These critical cellular processes in which NTMT1 is implicated, coupled with emerging links to cellular dysfunction, strengthen the inference that NTMT1 is a compelling novel anticancer target. Progress have been made in understanding the molecular properties of NTMT1 and the biological consequences of protein alpha-N-terminal methylation, but there are no specific small molecule probes available for NTMT1 to fully characterize its MTase activity. To address this unmet need, a panel of assay is created and established to enable quantitative high-throughput screening (qHTS) for novel, potent, and selective small molecule NTMT1 inhibitors. Two orthogonal qHTS that use different reagents (ThioGlo vs. MTaseGlo) are developed for primary robotic screening against the NCATS chemical library of more than 400,000 small molecules. Identified inhibitors are reacquired, validated, and further characterized.
MTaseGlo Assay is a luminescence screen that measure the activity of methyltransferases based on the reaction product S-adenosyl homocysteine (SAH). The substrate SAM is converted to SAH upon enzyme activation. MTase-Glo reagent and detection solution convert SAH to ATP and measure the light from the luciferase reaction. Nicotinamide N-methyltransferase (NNMT) is a cystolic enzyme that catalyzes the transfer of a methyl group from the co-factor SAM onto the substrate, nicotinamide (NA) to form 1-methyl-nicotinamide (MNA) and SAH. NNMT MTaseGlo assay is used as a counterscreen to evaluate selectivity of identified inhibitors.
Early Translation Branch (ETB)
National Center for Advancing Translational Sciences (NCATS)
National Institute of Health (NIH)
NNMT enzyme, SAM, NA, and control is provided by the Huang laboratory.
In brief, 3 µL of enzyme mixture (final concentrations of 125 nM and 100 µM for NNMT and SAM, respectively) into all wells of a 1,536-well solid-bottom white plate (Greiner Bio One, Monroe, NC). 23 nL of DMSO or compound (final concentration range 234 nM to 143 microM) was transferred via Wako Pin-tool (Wako Automation, Richmond, VA) and incubated (RT) for ~15 minutes. Next, 1 µL of substrate (final concentration 1 µM NA) or buffer was dispensed, and the reaction proceeded for 30 minutes (RT, protected from light) followed by a 1 microL addition of [5X] MTase-Glo Reagent(R). Samples were incubated (RT, protected from light) for 30 minutes to allow for SAH to be converted to ADP, followed by a 5 microL addition of [1X] MTase-Glo Detection Solution(R) to allow for ADP to be converted to ATP, which was then detected with a luciferase reaction. Samples were centrifuged for 15 seconds at 1,000 RPM's, followed by a RT incubation for 30 minutes. Plates were then read using Luminescence optics on a ViewLux detector. Data were normalized to no-enzyme (0% activity) and no-inhibitor (DMSO; 100%) controls, and the resulting percent inhibition data were fitted to a 4-parameter Hill equation using Graphpad Prism.
Potency means the concentration at half of the fitted maximal effect.

SMILES | Potency
NCCc1ccc(O)c(O)c1 | inactive
OCCNc1ncnc2c1ncn2[C@@H]1O[C@@H](CO)[C@H](O)[C@@H]1O | inactive
c1cc(CN2CCCCC2)cc(OCCCNc2nc3ccccc3s2)c1 | inactive
O=[N+]([O-])c1ccc(-c2nc(-c3ccc(F)cc3)c(-c3ccncc3)[nH]2)cc1 | inactive
COc1ccc(C(=O)/C(Cc2cc(OC)c(OC)c(OC)c2)=C(\C(=O)O)c2ccc3c(c2)OCO3)cc1 | inactive
Nc1nc(Cl)nc2c1ncn2[C@@H]1O[C@H](COP(=O)(O)OP(=O)(O)OP(=O)(O)O)[C@@H](O)[C@H]1O | inactive
CC(=O)c1ccc2c(c1)N(CCCN(C)C)c1ccccc1S2 | inactive
CCn1nc(C(=O)O)c(=O)c2cc3c(cc21)OCO3 | inactive
OC[C@H]1O[C@@H](n2cnc3cncnc32)[C@H](O)[C@@H]1O | 11.2 µM (active)
COc1ccccc1CNCCCCCCNCCCCCCCCNCCCCCCNCc1ccccc1OC | inactive
COc1cccc(OC)c1OCCNCC1CSc2ccccc2O1 (stereo not given) | inactive
C/C(=C\CNc1ncnc2c1ncn2[C@@H]1O[C@H](CO)[C@@H](O)[C@H]1O)CO | inactive
O=S(=O)(c1cccc2c(Cl)cccc12)N1CCCNCC1 | inactive
Oc1ccc(O)cc1 | 39.8 µM (active)
Nc1ccnc2c1ncn2[C@@H]1O[C@H](CO)[C@@H](O)[C@H]1O | 14.1 µM (active)
CN(C)[C@@H]1C(=O)C(C(N)=O)=C(O)[C@@]2(O)C(=O)C3=C(O)c4c(O)ccc(Cl)c4[C@@H](O)[C@H]3C[C@@H]12 | inactive
Oc1cc2c(cc1O)C(c1ccccc1)CNCC2 (stereo not given) | inactive
C[N+]1(C)CCC(OC(=O)C(c2ccccc2)c2ccccc2)CC1 | inactive
COc1cc2c(NC3CCN(CC4CCCCC4)CC3)nc(N3CCCCC3)nc2cc1OCCCN1CCCCC1 | inactive
COc1cc(/C=C(\C#N)C(=O)Nc2nnc(C(F)(F)F)s2)ccc1OCc1ccc(C(F)(F)F)cc1C(F)(F)F | inactive

SMILES | Potency
O=C1NC(=O)C(c2ccccc2[N+](=O)[O-])=C1Nc1ccc(O)c(Cl)c1 | inactive
CN=c1nc(-c2ccccc2)n(-c2ccccc2)s1 | inactive
Cc1ccccc1CNc1ncnc2c1ncn2[C@@H]1O[C@H](CO)[C@@H](O)[C@H]1O | inactive
N=C(N)c1ccc(OCCCCCOc2ccc(C(=N)N)cc2)cc1 (tested in a mixture with another compound) | inactive
OCC1OC(n2cnc3c(NO)ncnc32)C(O)C1O (stereo not given) | inactive
CCC(CC)n1ccc2c(C(=O)NCc3c(C)cc(C)[nH]c3=O)cc(C#N)cc21 | inactive
CN(C)C(=O)/N=N/C(=O)N(C)C | inactive
COc1cc(/C=C(\C#N)C(=O)c2ccc(O)c(O)c2)cc(I)c1O | inactive
Nc1nc(Cl)nc2c1ncn2[C@@H]1O[C@H](CO)[C@@H](O)[C@@H]1F | inactive
N[C@@H](Cc1c[nH]c2ccc(O)cc12)C(=O)O | inactive
O=C(/C=C/c1ccc(O)cc1)c1ccc(O)cc1O | inactive
c1ccc(CN2CCC3(CCCc4ccccc43)CC2)cc1 | inactive
CC(Cc1ccc(O)c(O)c1)C(C)Cc1ccc(O)c(O)c1 (stereo not given) | 39.8 µM (active)
OCC1OC(n2cnc3c(NCc4ccco4)ncnc32)C(O)C1O (stereo not given) | inactive
O=C1Cc2c([nH]c3ccc(Br)cc23)-c2ccccc2N1 | inactive
CN(C)CCCN1c2ccccc2Sc2ccccc21 | inactive
CC1=C(\C=C/C(C)=C/C=C\C(C)=C\C(=O)O)C(C)(C)CCC1 | inactive
Cc1ccc(O)c(N=Nc2ccccc2)n1 | 14.1 µM (active)
COc1cc2c(NC3CCN(C)CC3)cc(N3CCCCN(C)CC3)cc2cc1OCCOCCN(C)C | inactive
Clc1ccc(N2CCN(Cc3c[nH]c4ncccc34)CC2)cc1 | inactive
